From PubChem BioAssay come the findings set out here.

Several values for one entry are separate records, joined by “and”; a condition that tells them apart may be missing. Equal entries are not always repeated.

The nature of this experiment: small molecules captured by biotinylated probe aFGF2 – biochemical, small-molecule microarray, fluorescence 635/667, stem cell growth factor project, primary screen (AID 1067).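 Also: measures binding of biotinylated aFGF2 protein to printed compounds on slides; z-score merges feature fluorescence and signal-to-noise across triplicate slides.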 The conditions noted are these: higher = more signal; small-molecule microarray, probe aFGF2, fluorescence unless noted.
For `CCCC=C(CCC)[C@@H](NP(=O)(c1ccccc1)c1ccccc1)c1ccccc1`, the composite z-score came out at 0.0354.

Consider `COC(=O)[C@H]1C(=O)c2ccccc2O[C@@](C(=O)OC)(c2ccccc2)[C@@H]1c1ccccc1`, for which the composite z-score was -0.149.

Take `C[C@@H]1Cc2c(cnc3c2CN(C)CC3)CO1`: the composite z-score was -0.105.

For `COc1cc2c(cc1O)C(C)N(C)CC2` (stereo unspecified), the composite z-score was -0.0345.

In the case of `CN1CCc2nc(CO)c(CO)cc2C1`, the composite z-score is -0.0982.

`COC(=O)C1(C)C=C2C(=C(C)C(=O)C2C)CN1` (stereo unspecified): the composite z-score was -0.0627.

As for `CC1N(P(=O)(c2ccccc2)c2ccccc2)CC(O)(c2ccccc2)CC12CC2` (stereo unspecified), the composite z-score is 0.0161 and 0.221.

As to `OCc1ccc(C2=CC(c3cccs3)N(Cc3cccc(OC(F)(F)F)c3)CC2)cc1` (stereo unspecified), the composite z-score was -0.0996.

For `CN1CCC(c2ccc(CO)cc2)=CC1C1CC1` (stereo unspecified), the composite z-score was -0.158.

As for `COC(=O)[C@H]1[C@@H](O)[C@@]2(O)c3c(OC)cc(OC)cc3O[C@@]2(c2ccc(OC)cc2)[C@@H]1c1ccccc1`, the composite z-score was -0.0894.

Take `CN1CCC(c2ccc(CO)cc2)=CC1c1cccs1` (stereo unspecified): the composite z-score is -0.128.

`COC(=O)[C@@]1(Cc2ccc(F)cc2)[C@H]2c3cc(C(=O)N(C)C)[nH]c3C[C@H]2CN1C(=O)c1ccccc1`: the composite z-score was -0.162 [setting not given].

As to `CCCc1cc2c(n1Cc1ccc(C)cc1)C(C)C1CN(C(=O)c3ccccc3)C(C)(C(=O)OC)C21` (stereo unspecified), the composite z-score is 0.459.

`COc1cc2c(cc1O)C=[N+](C)CC2`: the composite z-score is -0.172.

The compound `CCCc1cc2c(n1Cc1ccco1)C(C)C1CN(C(=O)c3ccccc3)C(C)(C(=O)OC)C21` (stereo unspecified) yielded a composite z-score of 0.13.

Consider `CCCC[C@@H]1C[C@H]1[C@@H](NP(=O)(c1ccccc1)c1ccccc1)c1ccc(Cl)cc1`, for which the composite z-score was -0.129.
